Compound activity deposited in PubChem by several laboratories.
In the library only some 2% were active in any assay of this set; here they are far more common.
MsrA inh: bovine MsrA inhibition; AID 651718; inhibition, % at 15.5 µM; purified bovine MsrA, absorbance read-out; 360,000 compounds, 0.75% hits
PKA-R2B act: PKA-R2B complex activation; P22694+P31323; PKA-R2B holoenzyme dissociation, Cy5-IP20 fluorescence polarization; R2B truncated from residue 108, S112A mutant; 0% DMSO only, 100% 113 µM cGMP; activation, % at 11.4 µM; 340,000 compounds, 0.079% hits;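 active = activation above a cutoff set at the mean over all compounds plus 3 SD, cut at about 18% in these data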;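 also: higher means more holoenzyme dissociation and a rise in polarization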
Target sequence (P31323 whole entry, looked up, other chains not shown, the tested form may be a part): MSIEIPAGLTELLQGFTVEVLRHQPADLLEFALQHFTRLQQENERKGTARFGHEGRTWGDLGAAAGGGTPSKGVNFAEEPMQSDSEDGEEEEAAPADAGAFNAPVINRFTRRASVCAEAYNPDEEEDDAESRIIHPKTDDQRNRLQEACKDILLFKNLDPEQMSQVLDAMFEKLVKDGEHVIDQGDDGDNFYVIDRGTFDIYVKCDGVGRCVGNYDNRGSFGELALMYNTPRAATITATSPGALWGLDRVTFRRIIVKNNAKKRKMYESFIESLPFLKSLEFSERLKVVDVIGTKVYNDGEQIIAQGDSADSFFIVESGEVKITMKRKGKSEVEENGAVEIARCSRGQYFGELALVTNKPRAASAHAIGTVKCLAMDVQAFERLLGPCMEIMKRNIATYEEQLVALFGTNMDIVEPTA
PKA-R1A act: activators of PKA-R1A complex; P00514+P68181; PKA-R1A dissociation, Cy5-IP20 fluorescence polarization; scaled: DMSO 0%, 113 µM cGMP 100%; activation, % at 11.4 µM; 340,000 compounds, 0.083% hits;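 active = percent activation above the mean of all tested compounds plus 3 SD, cut at about 19% in these data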;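 also: higher means more PKAc released from R1A so a rise in polarization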
SUMO Mot1 rescue: SUMOylation pathway inhibition by Mot1-301 growth rescue; 320,000 compounds, 1% hits; growth rescue, % at 18.8 µM; S. cerevisiae Mot1-301 growth rescue, ATP luminescence, 38.5C; percent above DMSO median, 100 means doubled;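 active = every valid replicate shows activation above 250% relative to neutral control wells; inactive = the rest, any valid replicate at or below 250%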
bovine MsrA act: bovine methionine sulfoxide reductase A activation | purified bovine MsrA, absorbance read-out | 360,000 compounds, 0.3% hits | AID 602163 | activation, % at 10.6 µM; in the data active = activation above about 7.5%
MsrA conf: confirmation of bovine MsrA inhibitors; shares compounds with MsrA inh; purified bovine MsrA, absorbance read-out; inhibition, % at 15.5 µM; 2,300 compounds, 41% hits; AID 651822;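 also: coupled to thioredoxin reductase with NADPH and selenocystamine and DMSO as substrate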
Hits are given with their value; i = inactive; nt = no result shown. Rule as the data show it, unless noted: active = inhibition above about 4.5%; inactive = the rest.

SMILES | MsrA inh | PKA-R2B act | PKA-R1A act | SUMO Mot1 rescue | bovine MsrA act | MsrA conf
Cc1ccccc1C(=O)NC1CCN(CC(=O)Nc2ccc3c(c2)OCO3)CC1 | i | i | i | i | i | nt
COC(=O)/C=C1\S/C(=N/N=C/c2ccco2)NC1=O | 4.7 | i | i | i | i | i
COc1ccc(/C=C(\C#N)c2n[nH]c(Cn3cncn3)n2)cc1 | 5.7 | nt | nt | i | i | 5.2
O=C(Nc1nc2c(Cl)cccc2s1)C1CC1 | i | i | i | i | i | nt
Cn1c(O)c(N=NC(=O)CNC(=O)c2cccnc2)c2ccccc21 | 4.7 | i | i | i | i | i
COc1ccc(O)c(/C=N/NS(=O)(=O)c2ccc(C)cc2)c1 | i | i | i | i | i | nt
C=CCSC1=NC(=O)/C(=C/c2cccs2)S1 | i | i | i | i | i | nt
Cc1ccc(/C=N/N=C2/NC(=O)C(CC(=O)N3CCOCC3)S2)cc1 (stereo not given) | 5.8 | i | i | i | i | i
C[C@@H]1CN([C@@H](C)CO)C(=O)CCCn2cc(nn2)CO[C@H]1CN(C)C(=O)Nc1cccc(F)c1 | i | nt | nt | nt | nt | nt
Cc1csc(Nc2nc(N)c(C(=O)Nc3ccccc3)o2)n1 | 5.7 | i | i | i | i | 5.0
CCOc1ccc(NC(=O)CN(C)C(=O)c2ccc(-c3ccc(C(C)=O)cc3)o2)cc1OCC | 4.9 | i | i | i | i | i
C=CCN=C1NC(c2ccccc2)C(C(=O)OC)=C(C)N1Cc1ccccc1C(F)(F)F (stereo not given) | i | nt | nt | nt | nt | nt
COc1ccc2oc(-c3ccco3)cc(=O)c2c1 | i | i | i | i | i | nt
Cc1ccc(-c2cc(C(F)F)nc(N3CCOCC3)n2)cc1 | 11 | i | i | i | i | 9.7
COc1cc(/C=N/NC(=O)c2nc3ccccn3c2C)cc(OC)c1O | 6.3 | i | i | i | i | 5.1
CCc1ccc(S(=O)(=O)/N=C2\C=C(Nc3ccc(C(=O)O)cc3)C(=O)c3ccccc32)cc1 | 64 | i | i | i | i | 69
CC(C)(C)S(=O)(=O)N1C[C@H]2C(=C(CCO)C[C@H]3C(=O)N(c4ccccc4)C(=O)[C@H]32)[C@@H]1CCO | i | nt | nt | nt | nt | nt
CNc1ncnc(Sc2nc(N)nc3nc[nH]c23)c1[N+](=O)[O-] | 5.3 | i | i | nt | i | 5.5
O=C(Nc1ccc2c(c1)OCCO2)C(c1ccnc2ccccc12)N1CCC(Cc2ccccc2)CC1 (stereo not given) | i | nt | nt | nt | i | nt
CN1C(=O)C2(NCCc3c2[nH]c2ccccc32)c2ccccc21 (stereo not given) | i | i | i | i | i | nt
COC(=O)[C@]12C[C@H](CC(=O)N3CCN(C(=O)C4CC4)CC3)C(=O)N(CCC3=CCCCC3)C1=C[C@H](COCc1ccccc1)O[C@@H]2C | i | nt | nt | nt | nt | nt
CC(=O)N1CCN(C(=O)c2cccc(S(=O)(=O)N3CCN(c4ccccc4)CC3)c2)CC1 | i | i | i | i | i | nt
COc1ccccc1NC(=O)c1ccc2nsnc2c1 | i | i | i | i | i | nt
O=C(O)CC1S/C(=N\N=C2\C(=O)Nc3ccccc32)N(c2ccc(O)cc2)C1=O (stereo not given) | 5.9 | i | i | i | i | i
O=C(Nc1ccc(Cl)cc1)c1ccc2c(c1)OCO2 | i | i | i | i | i | nt
SMILES | MsrA inh | PKA-R2B act | PKA-R1A act | SUMO Mot1 rescue | bovine MsrA act | MsrA conf
CCOC1(OCC)C(c2ccc(N)cc2)C(C#N)(C#N)C1(OCC)OCC (stereo not given) | i | i | i | i | i | nt
Cc1cccc(C)c1-c1ccc(CN2C(CC(C)C)C(=O)N(Cc3cn(CC4CCCCC4)nn3)CCS2(=O)=O)cc1 (stereo not given) | i | i | i | nt | i | nt
Cc1cc(=O)oc2cc(OCc3c(F)cccc3Cl)ccc12 | i | nt | nt | nt | nt | nt
Fc1ccc2cc(-c3ccccc3)ncc2c1 | i | i | i | i | i | nt
COc1cc(/C=N/NC(=O)c2ccc(CSc3nncn3C)cc2)cc(OC)c1O | 5.0 | i | i | i | i | i
C=Cc1ccc(CC2(C)C(=O)Nc3ccc(-c4cccnc4)cc32)cc1 (stereo not given) | 13 | nt | nt | nt | i | 6.3
Cc1cc2ncn(/N=C/c3ccc([N+](=O)[O-])s3)c2cc1C | i | i | i | i | i | nt
Cc1[nH]nc2c1C(c1cccc(C(F)(F)F)c1)N(Cc1ccccc1)C2=O (stereo not given) | i | nt | nt | nt | nt | nt
O=C(N[C@H](Cc1ccccc1)C(=O)NCC1CCCO1)[C@H]1O[C@@H](n2ccc(=O)[nH]c2=O)[C@H](O)[C@@H]1O (stereo not given in full) | i | nt | nt | nt | nt | nt
O=c1/c(=C/c2ccco2)sc2n1CN(c1cccc(Br)c1)CN=2 | 5.2 | i | i | i | i | i
